Test results taken from PubChem BioAssay (NCI).
This is part of a sample that, as a whole, favours compounds with a hit. Of some 83,000 tested, about 20% had one in any assay.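 Values shown are percent growth following 48 h exposure of cells in 96-well plates to a single concentration of compound; below 10 was considered active.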 Activity calls are given as the source filed them.

Legend:
Test in all cases: NCI-60 one-dose screen, 48 h (100 = growth as untreated, 0 = no growth, -100 = all killed)
786-0 renal = details: 10 µM unless noted
DU-145 prostate = details: 10 µM unless noted
MDA-MB-231 breast = details: 10 µM unless noted
SF-268 CNS = details: 10 µM unless noted
SF-539 CNS = details: 10 µM unless noted
UACC-257 melanoma = details: 10 µM unless noted
HCT-15 colon = details: 10 µM
SNB-19 CNS = details: 10 µM unless noted
PC-3 prostate = details: 10 µM unless noted
UACC-62 melanoma = details: 10 µM unless noted
LOX IMVI melanoma = details: 10 µM unless noted
SK-MEL-28 melanoma = details: 10 µM unless noted
SN12C renal = details: 10 µM unless noted
MOLT-4 leukemia = details: 10 µM
OVCAR-8 ovarian = details: 10 µM unless noted
OVCAR-3 ovarian = details: 10 µM unless noted
MDA-MB-435 melanoma = details: 10 µM unless noted
MCF7 breast = details: 10 µM unless noted
KM12 colon = details: 10 µM unless noted
SW-620 colon = details: 10 µM unless noted

SMILES	growth (786-0 renal)	growth (DU-145 prostate)	growth (MDA-MB-231 breast)	growth (SF-268 CNS)	growth (SF-539 CNS)	growth (UACC-257 melanoma)	growth (HCT-15 colon)	growth (SNB-19 CNS)	growth (PC-3 prostate)	growth (UACC-62 melanoma)	growth (LOX IMVI melanoma)	growth (SK-MEL-28 melanoma)	growth (SN12C renal)	growth (MOLT-4 leukemia)	growth (OVCAR-8 ovarian)	growth (OVCAR-3 ovarian)	growth (MDA-MB-435 melanoma)	growth (MCF7 breast)	growth (KM12 colon)	growth (SW-620 colon)
CC(=O)Nc1ccc(C=C2C(=O)NC(=O)NC2=O)cc1	96.3% (inactive)	124% (inactive)	104% (inactive)	111% (inactive)	105% (inactive)	98.4% (inactive)	103% (inactive)	98.4% (inactive)	93.3% (inactive)	99.1% (inactive)	96.8% (inactive)	106% (inactive)	103% (inactive)	88% (inactive)	101% (inactive)	125% (inactive)	101% (inactive)	94% (inactive)	112% (inactive)	–
O1[As]2O[As]3O[As]1O[As](O2)O3	10.7% (inactive)	–	-22.8% (active)	5.42% (active)	-4.27% (active)	-22.1% (active)	-23.4% (active)	-2.55% (active)	10.7% (inactive)	-53.3% (active)	0.399% (active)	-17.6% (active)	4.31% (active)	10.7% (inactive)	4.6% (active)	-35.3% (active)	14.1% (inactive)	6.19% (active)	39% (inactive)	4.74% (active)
O=C(Nc1ccc(S(=O)(=O)F)cc1)Oc1ccccc1	102% (inactive)	103% (inactive)	104% (inactive)	102% (inactive)	104% (inactive)	111% (inactive)	104% (inactive)	97.6% (inactive)	93.4% (inactive)	97.5% (inactive)	95.1% (inactive)	99.2% (inactive)	104% (inactive)	109% (inactive)	101% (inactive)	105% (inactive)	99.9% (inactive)	91.6% (inactive)	102% (inactive)	97% (inactive)
C[C@@H]1O[C@@H](O[C@H]2CC[C@@]3(C)[C@H](CCC4[C@@H]3C(O)C[C@]3(C)[C@@H](c5ccc(=O)oc5)CC[C@]43O)C2)[C@H](O)[C@H](O)[C@H]1O (stereo partly drawn)	-94.1% (active)	-70.1% (active)	-63.7% (active)	-63.1% (active)	–	-99.7% (active)	-74.5% (active)	-91.1% (active)	-33.3% (active)	-89.6% (active)	-55.8% (active)	-96.1% (active)	-25.3% (active)	–	–	-46.7% (active)	-76.2% (active)	-59.4% (active)	-94.2% (active)	-79% (active)
O=C(CF)N(O)c1ccc(/C=C/c2ccccc2)cc1	8.73% (active)	1.13% (active)	73.4% (inactive)	42.5% (inactive)	36.2% (inactive)	-7.11% (active)	66.6% (inactive)	54.3% (inactive)	62.3% (inactive)	23.4% (inactive)	39.8% (inactive)	99.9% (inactive)	26.6% (inactive)	34.9% (inactive)	39.9% (inactive)	23.9% (inactive)	72.3% (inactive)	16.5% (inactive)	69.5% (inactive)	56.5% (inactive)
O=[N+]([O-])c1ccc2cnn(CSP(=S)(c3ccccc3)c3ccccc3)c2c1	88.3% (inactive)	105% (inactive)	51.8% (inactive)	79.9% (inactive)	82.7% (inactive)	86.3% (inactive)	48.1% (inactive)	88.6% (inactive)	58.6% (inactive)	43% (inactive)	65% (inactive)	74.1% (inactive)	69.9% (inactive)	44% (inactive)	82.4% (inactive)	71.6% (inactive)	-20.9% (active)	26.8% (inactive)	63.7% (inactive)	31.7% (inactive)
N#CC1=C(N)Oc2cc3c(cc2C1c1cccs1)OCO3 (stereo not drawn)	49.5% (inactive)	15.5% (inactive)	41.8% (inactive)	47.3% (inactive)	0.18% (active)	60.8% (inactive)	35.5% (inactive)	43.2% (inactive)	24% (inactive)	31.1% (inactive)	37.2% (inactive)	37.9% (inactive)	52.7% (inactive)	29.9% (inactive)	35.1% (inactive)	-15% (active)	-7.43% (active)	15.7% (inactive)	34.2% (inactive)	26.3% (inactive)
O=[N+]([O-])c1ccc(/C=C/C=C/c2ccc(S(=O)(=O)F)cc2)c(Cl)c1	97.5% (inactive)	107% (inactive)	99.3% (inactive)	96.1% (inactive)	104% (inactive)	96.5% (inactive)	98% (inactive)	94.3% (inactive)	91.8% (inactive)	94.9% (inactive)	102% (inactive)	98.6% (inactive)	96.7% (inactive)	84.1% (inactive)	99% (inactive)	109% (inactive)	92.9% (inactive)	102% (inactive)	97.1% (inactive)	104% (inactive)
CCOC(=O)c1cnc(SCc2ccc(Cl)c(Cl)c2)nc1N1CC1	60% (inactive)	66.7% (inactive)	51.7% (inactive)	74.9% (inactive)	44.1% (inactive)	79% (inactive)	33.7% (inactive)	62.9% (inactive)	51.2% (inactive)	51.1% (inactive)	23.7% (inactive)	88.5% (inactive)	58.4% (inactive)	24.5% (inactive)	51.6% (inactive)	54.6% (inactive)	10.5% (inactive)	29.3% (inactive)	50.5% (inactive)	33.8% (inactive)
N#CC(C#N)=Cc1ccc2ccccc2c1	104% (inactive)	109% (inactive)	106% (inactive)	116% (inactive)	107% (inactive)	108% (inactive)	111% (inactive)	106% (inactive)	95.7% (inactive)	115% (inactive)	84% (inactive)	113% (inactive)	111% (inactive)	107% (inactive)	105% (inactive)	117% (inactive)	114% (inactive)	103% (inactive)	–	–
COc1ccc(C(c2ccc(OC)cc2)C(Cl)(Cl)Cl)cc1	74.4% (inactive)	107% (inactive)	93% (inactive)	88.6% (inactive)	79.5% (inactive)	78.8% (inactive)	91.8% (inactive)	84% (inactive)	68.7% (inactive)	84.7% (inactive)	–	103% (inactive)	97.8% (inactive)	85.8% (inactive)	86.7% (inactive)	–	72.4% (inactive)	92.6% (inactive)	83.8% (inactive)	89.4% (inactive)
O=C(CC1(O)C(=O)Nc2ccc(F)cc21)c1ccc(C(=O)NCC2CCC3(CC2)OOC2(CCCCC2)OO3)cc1 (stereo not drawn)	-78.5% (active)	3.83% (active)	41.5% (inactive)	63.4% (inactive)	7.74% (active)	70.4% (inactive)	74.1% (inactive)	80.2% (inactive)	44.2% (inactive)	73.4% (inactive)	39.1% (inactive)	78.5% (inactive)	51.4% (inactive)	22.5% (inactive)	19.7% (inactive)	-50.1% (active)	63.8% (inactive)	60.9% (inactive)	32.5% (inactive)	61.1% (inactive)
CC(=O)Nc1ccc(Cc2ccc(NC(C)=O)cc2)cc1	101% (inactive)	130% (inactive)	105% (inactive)	117% (inactive)	104% (inactive)	99.1% (inactive)	107% (inactive)	121% (inactive)	71.4% (inactive)	107% (inactive)	99.8% (inactive)	109% (inactive)	101% (inactive)	76.3% (inactive)	95.6% (inactive)	119% (inactive)	106% (inactive)	99.8% (inactive)	139% (inactive)	117% (inactive)
O=c1cc[nH]c(=O)o1	98.7% (inactive)	104% (inactive)	117% (inactive)	99.9% (inactive)	104% (inactive)	–	104% (inactive)	108% (inactive)	98% (inactive)	99.4% (inactive)	97.9% (inactive)	111% (inactive)	105% (inactive)	97.4% (inactive)	96.6% (inactive)	107% (inactive)	111% (inactive)	96.9% (inactive)	103% (inactive)	107% (inactive)
CCCC(C)(C)c1ccc2c(c1)OC(C)(C)[C@@H]1CC=C(C)C[C@@H]21	98.8% (inactive)	108% (inactive)	108% (inactive)	93% (inactive)	104% (inactive)	93.1% (inactive)	107% (inactive)	103% (inactive)	84.3% (inactive)	98% (inactive)	96.3% (inactive)	112% (inactive)	105% (inactive)	95.6% (inactive)	97.7% (inactive)	102% (inactive)	105% (inactive)	93.9% (inactive)	103% (inactive)	97.3% (inactive)
C[C@@H]1CC[C@@H]2[C@@H]1[C@H](OC(=O)/C=C/C1CCCCC1)[C@]1(C3CCCCC3)C[C@@H](OC(=O)CO)[C@@]2(C)O1	-10.1% (active)	82.1% (inactive)	61.5% (inactive)	39.6% (inactive)	95.9% (inactive)	61.7% (inactive)	48.4% (inactive)	85.8% (inactive)	31.1% (inactive)	69.5% (inactive)	–	74.5% (inactive)	31.2% (inactive)	–	23% (inactive)	70.6% (inactive)	72.9% (inactive)	40.2% (inactive)	56% (inactive)	66.4% (inactive)
